Many of the other results were omitted from the sample, so hits are more common in it than they were.
Dicer inh = inhibitors of human Dicer processing of pre-microRNA. z-score at 25 µM. AID 1347074. Q9UPY3. 47,000 tested, 6% active. cat-ELCCA pre-miR-21 Dicer processing, chemiluminescence; stronger effect = higher value; in the data active = z-score above about 3, passing the limit was not always enough;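 also: plate controls were vehicle for no effect and no enzyme for full effect; higher signal means more uncleaved substrate so more Dicer inhibition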
Target sequence (Q9UPY3 whole entry, looked up): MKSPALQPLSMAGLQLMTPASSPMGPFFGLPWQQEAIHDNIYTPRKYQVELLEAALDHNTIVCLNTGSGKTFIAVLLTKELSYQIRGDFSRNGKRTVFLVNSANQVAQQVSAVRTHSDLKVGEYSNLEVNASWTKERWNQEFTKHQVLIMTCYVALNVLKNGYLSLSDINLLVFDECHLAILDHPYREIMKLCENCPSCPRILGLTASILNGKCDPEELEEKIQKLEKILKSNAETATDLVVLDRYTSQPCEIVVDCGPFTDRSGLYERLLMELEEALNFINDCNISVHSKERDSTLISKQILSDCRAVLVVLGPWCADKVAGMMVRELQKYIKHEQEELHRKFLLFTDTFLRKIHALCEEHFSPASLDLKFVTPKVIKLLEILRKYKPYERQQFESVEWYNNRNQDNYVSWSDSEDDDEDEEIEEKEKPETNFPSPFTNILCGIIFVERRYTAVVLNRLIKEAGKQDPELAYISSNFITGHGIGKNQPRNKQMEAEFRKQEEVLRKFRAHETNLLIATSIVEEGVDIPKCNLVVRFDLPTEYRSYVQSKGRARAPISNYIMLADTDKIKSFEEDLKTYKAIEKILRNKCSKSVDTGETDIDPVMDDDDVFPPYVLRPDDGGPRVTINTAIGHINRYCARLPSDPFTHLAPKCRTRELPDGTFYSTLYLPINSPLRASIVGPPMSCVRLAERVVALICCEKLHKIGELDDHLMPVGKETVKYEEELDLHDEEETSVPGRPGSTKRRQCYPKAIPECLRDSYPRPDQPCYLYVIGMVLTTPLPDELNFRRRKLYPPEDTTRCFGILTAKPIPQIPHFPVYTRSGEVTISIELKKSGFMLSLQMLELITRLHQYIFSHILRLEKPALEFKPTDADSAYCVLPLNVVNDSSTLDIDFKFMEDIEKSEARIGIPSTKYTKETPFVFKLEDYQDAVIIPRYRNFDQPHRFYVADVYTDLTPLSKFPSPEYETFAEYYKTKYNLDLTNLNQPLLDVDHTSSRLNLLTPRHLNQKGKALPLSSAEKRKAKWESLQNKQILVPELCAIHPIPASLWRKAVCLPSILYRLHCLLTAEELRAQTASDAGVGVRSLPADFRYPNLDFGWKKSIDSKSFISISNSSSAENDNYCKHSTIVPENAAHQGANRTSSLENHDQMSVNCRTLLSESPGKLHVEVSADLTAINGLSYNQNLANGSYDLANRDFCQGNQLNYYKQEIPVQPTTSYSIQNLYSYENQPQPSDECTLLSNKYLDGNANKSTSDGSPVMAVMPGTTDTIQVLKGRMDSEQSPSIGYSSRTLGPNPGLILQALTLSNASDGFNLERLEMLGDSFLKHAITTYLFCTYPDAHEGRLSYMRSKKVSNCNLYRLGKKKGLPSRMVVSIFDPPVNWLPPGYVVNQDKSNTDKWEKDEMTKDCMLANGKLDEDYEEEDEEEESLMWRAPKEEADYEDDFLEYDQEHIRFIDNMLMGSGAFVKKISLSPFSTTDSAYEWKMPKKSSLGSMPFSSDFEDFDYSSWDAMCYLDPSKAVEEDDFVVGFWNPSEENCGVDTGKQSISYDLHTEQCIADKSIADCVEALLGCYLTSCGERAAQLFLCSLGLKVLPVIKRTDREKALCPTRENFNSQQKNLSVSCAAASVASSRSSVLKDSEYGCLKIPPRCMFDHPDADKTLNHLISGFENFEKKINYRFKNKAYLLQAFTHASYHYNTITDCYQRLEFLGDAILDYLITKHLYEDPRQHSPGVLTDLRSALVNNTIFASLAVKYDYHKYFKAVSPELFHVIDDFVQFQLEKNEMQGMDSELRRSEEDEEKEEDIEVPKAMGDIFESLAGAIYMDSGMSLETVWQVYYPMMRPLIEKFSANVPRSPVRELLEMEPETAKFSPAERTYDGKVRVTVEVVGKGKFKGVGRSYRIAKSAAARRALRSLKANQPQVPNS
Active calls of the source: *.

SMILES	Dicer inh
COc1ccc(C2Oc3ccccc3C3CC(c4cc(OC)ccc4O)=NN32)cc1 (stereo not given)	9.8*
COc1ccc(/C(N)=N/OC(=O)Nc2ccccc2)cc1OC1CCCC1	-0.13
CCN(CC)CCCNc1oc(-c2ccc(F)cc2)nc1C#N	-0.23
COc1ccc(C2C(C#N)=C(N)OC3=C2C(=O)CC(C)(C)C3)cc1OCc1ccccc1 (stereo not given)	3*
COc1ccc2ccccc2c1C(O)c1nccn1C (stereo not given)	-3.6
CC(=O)Nc1ccc(S(=O)(=O)Oc2c(Cl)cc(C)cc2Cl)cc1	4.5*
COc1ccc(-c2ncnn2-c2sc3c(c2C#N)CCCC3)cc1OC	-5
FC(F)(F)c1cccc(N2CCN(c3cc(C(F)(F)F)nc4ccccc34)CC2)n1	-1.1
CCC(=O)N1c2ccccc2C(N(C(=O)c2cccs2)c2ccccc2)CC1C (stereo not given)	-0.4
CCOC(=O)c1cnn2c(C(F)F)cc(-c3ccc(C)cc3)nc12	3.5*
Cc1ccc2c(c1)C(=O)OC(C(=O)Nc1nccs1)C2 (stereo not given)	-2.7
O=[N+]([O-])c1cc(C(F)(F)F)ccc1-c1ccc(C(F)(F)F)cc1[N+](=O)[O-]	1.8
Cc1cc2n(n1)C(c1sccc1C)Nc1ccccc1-2 (stereo not given)	1.2
COC(=O)c1sc(OC)cc1OC(=O)c1ccccc1C	0.54
CCOc1c(Nc2cccc(OC)c2)c(=O)c1=O	-0.58
Cc1c(C(=O)O)ccc2c1NC(c1ccc(C(C)C)cc1)C1CC=CC21 (stereo not given)	3.4*
OC[C@H]1O[C@@H](Oc2ccccc2)[C@H](O)[C@@H](O)[C@@H]1O	1.7
CCOC(=O)C1C2C=CC3(CN(C(C)c4ccccc4)C(=O)C13)O2 (stereo not given)	0.41
CC(=O)C1=NN(c2cccc(Cl)c2)C2C(=O)N(c3ccccc3)C(=O)C12 (stereo not given)	0.57
CCOC(=O)c1c(C)n(-c2ccccc2)c2ccc(OC)cc12	0.05
C/C(COc1ccc(Cl)cc1Cl)=N\O	-0.02
CC1(C)CC(=O)C2=C(C1)N=C1c3ccccc3C(=O)C1C2c1cccc(F)c1 (stereo not given)	-0.56
O=[N+]([O-])c1cnc(N2CCOCC2)c(C(F)(F)F)c1	1.2
O=C(CSc1cc(C(F)(F)F)nc2ccccc12)NNC(=O)c1ccc(Cl)cc1	0.54
CCOc1ccc(C(=O)Cn2c(C)[n+](C)c3ccccc32)cc1	-1.2
SMILES	Dicer inh
C[C@]12CCC(=O)C=C1CC[C@@H]1[C@@H]2CC[C@@]2(C)[C@H]1CC[C@]2(O)C(=O)CO	3.3*
CC(C)C(=O)N(c1cc2sc(=O)oc2c2ccccc12)S(=O)(=O)c1cccs1	-5.3
CN(NC(=O)NC(=O)c1c(Cl)cccc1Cl)c1ccccc1[N+](=O)[O-]	0.34
CCSCCOC(=O)C1=C(C)NC2=C(C(=O)CCC2)C1c1ccc(C(=O)OC)cc1 (stereo not given)	0.4
CC1(C)C2CC[C@](C)(C2)C1NC(=O)C1CCCCC1 (stereo not given in full)	0.07
O=C1c2ccccc2C(=O)N1CN1CCSCC1	0.66
O=C1c2ccccc2NC(c2ccc3c(c2)OCO3)N1Cc1ccccc1 (stereo not given)	3.4*
CC(=O)Nc1scc(C)c1-c1nc2ccccc2s1	-0.01
O=C(c1ccncc1)N1CCN(Cc2ccco2)CC1	1.2
O=C(NCc1ccccc1)c1nn2c(c1Br)NC(c1ccccc1)CC2C(F)(F)F (stereo not given)	5.2*
Cc1csc2c(N3CCOCC3)ncnc12	-0.09
Cc1nn2c3c(cnc2c1-c1ccc(F)cc1)C(=O)CC(c1cccs1)C3 (stereo not given)	4.2*
Cc1ccc(C(C)C)c(OCCN2C(=O)C(=O)c3cccc(C)c32)c1	2.7
S=C(N/N=C/c1ccc(Cl)c(Cl)c1)NC1CC2CC1C1C=CCC21 (stereo not given)	0.09
CCOC(=O)C1=C(C)NC2=C(C(=O)CC(c3ccc(OC)cc3)C2)C1c1ccc(OC)c(OC)c1 (stereo not given)	-0.75
Cc1cccc(C)c1OCC(O)Cn1cnc2ccccc21 (stereo not given)	0.99
CCOC(=O)N/N=C(\CC)c1ccccc1	0.06
Cc1ccc(Nc2ncnc3ccccc23)c(C)c1	-0.49
CC(C)n1c(SCC(=O)Nc2ccc(Cl)cc2)nc2cc(C(F)(F)F)ccc21	-0.03
CC(=O)Nc1cc(C)c(NS(=O)(=O)c2ccc(C)cc2)c(C)c1	-1.1
O=C(CC1Sc2ccccc2NC1=O)Nc1ccc2c(c1)OCO2 (stereo not given)	3.9*
O=C(c1cccnc1Oc1ccccc1)n1ccc(-c2cccs2)n1	-0.57
CCCC(O)C(NC(=O)c1ccccc1)c1ccccc1 (stereo not given)	0.02
CCNc1nc(-c2ccc(Cl)cc2)c(-c2ccc(C)cc2)s1	-2.2
O=c1c2ccccc2nc(-c2ccccc2)n1OCc1ccc(Br)cc1	0.53
COC(=O)c1cc(=O)n2c(c1C(=O)c1cccs1)SCC2	6.8*
COC(=O)c1sc(=S)sc1C(=O)OC	3.8*
COc1ccccc1-c1nc(-c2ccc(-c3ccccc3)nc2OC)no1	0.65

Screening results from PubChem.
